The experiment has as its target Polyunsaturated fatty acid lipoxygenase ALOX12 (Homo sapiens) (UniProt P18054). Put plainly: Inhibitors of 12-hLO (12-human lipoxygenase): Cuvette-Based Hit Assay for Validation of Followup Compounds. The following applies: purified 12-hLO, cuvette absorbance 234 nm. As to the method: The enzyme activity of 12-hLO was determined by a direct measurement of product formation by monitoring the absorbance at 234 nm in a 2 mL cuvette. IC50 values of inhibitors were obtained by measuring the enzymatic rate at a variety of concentrations (Carroll et al, Segraves et al). This assay was used to validate actives or inconclusive putative inhibitors identified in the primary screen (see related BioAssay AIDs). Assay Provider: Holman, T.R., University of California, Santa Cruz Screening Center PI: Austin, Christopher P. Screening Center: NIH Chemical Genomics Center
For control experiments, 2 mL of substrate buffer (10 uM arachidonic acid / 25 mM HEPES / 0.01% (v/v) Triton X-100, pH 8.0) was aliquoted in a cuvette with a magnetic stir bar. After equilibrium was ensured, an aliquot of inhibitor solvent was added (DMSO), and equilibrium was once again assured. The reaction was started by adding enzyme to the cuvette and the reaction was followed until completed. The inhibition experiments were performed as above, except the actual inhibitory compound was added instead of vehicle. To achieve an IC50, typically 5 concentrations of the inhibitor were studied. If the inhibitor concentration was constant, then five different reaction volumes were used. […] 3; No change in absorbance ensured. […] 5; No change in absorbance ensured. […]

The structures appear in SMILES notation. Activity calls are given as the source filed them. The call rests on the fitted dose curve.

Polyunsaturated fatty acid lipoxygenase ALOX12 (Homo sapiens), sequence (P18054 whole entry, looked up): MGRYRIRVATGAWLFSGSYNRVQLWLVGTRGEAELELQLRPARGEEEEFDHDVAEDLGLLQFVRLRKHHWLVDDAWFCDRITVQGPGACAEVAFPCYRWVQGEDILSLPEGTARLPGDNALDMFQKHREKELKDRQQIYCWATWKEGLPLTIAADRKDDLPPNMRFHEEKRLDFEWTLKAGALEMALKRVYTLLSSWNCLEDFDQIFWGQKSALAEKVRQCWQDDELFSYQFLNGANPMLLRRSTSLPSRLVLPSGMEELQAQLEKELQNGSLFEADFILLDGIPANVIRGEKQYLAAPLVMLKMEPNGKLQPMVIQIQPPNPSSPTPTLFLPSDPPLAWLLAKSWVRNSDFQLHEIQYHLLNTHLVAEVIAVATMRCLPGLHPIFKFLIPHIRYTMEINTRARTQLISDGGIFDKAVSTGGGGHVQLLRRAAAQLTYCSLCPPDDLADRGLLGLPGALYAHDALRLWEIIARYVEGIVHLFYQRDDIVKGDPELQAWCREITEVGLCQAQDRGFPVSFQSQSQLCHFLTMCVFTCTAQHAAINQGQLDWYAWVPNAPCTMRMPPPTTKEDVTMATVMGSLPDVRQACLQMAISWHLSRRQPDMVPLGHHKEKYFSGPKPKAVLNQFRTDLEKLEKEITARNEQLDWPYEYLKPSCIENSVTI

Turning to `CC(Oc1ccc(Cl)cc1Cl)C(=O)Nc1ccc(S(=O)(=O)Nc2cnc3ccccc3n2)cc1` (stereo unspecified), the Potency is 22.6 µM (active).

The values above are taken from PubChem BioAssay AID493216 (National Center for Advancing Translational Sciences (NCATS), 2011).
